What was measured:
Test in all cases: DAPPL (digital affinity profiling via proximity ligation, sequencing); 10 mM Tris-HCl pH 7.5, 50 mM NaCl, 1 mM DTT, 4% glycerol, room temperature, 30 min; GST-TFs on glutathione beads, 16-mer random dsDNA library, 0.1% formaldehyde crosslink after washing; high values mean tight binding
FLI1 = biological target: T1, FLI1 (Homo sapiens, UniProt Q01543 1-452); details: protein: recombinant; tags: N-terminal GST; dsDNA, one strand shown
T1 sequence: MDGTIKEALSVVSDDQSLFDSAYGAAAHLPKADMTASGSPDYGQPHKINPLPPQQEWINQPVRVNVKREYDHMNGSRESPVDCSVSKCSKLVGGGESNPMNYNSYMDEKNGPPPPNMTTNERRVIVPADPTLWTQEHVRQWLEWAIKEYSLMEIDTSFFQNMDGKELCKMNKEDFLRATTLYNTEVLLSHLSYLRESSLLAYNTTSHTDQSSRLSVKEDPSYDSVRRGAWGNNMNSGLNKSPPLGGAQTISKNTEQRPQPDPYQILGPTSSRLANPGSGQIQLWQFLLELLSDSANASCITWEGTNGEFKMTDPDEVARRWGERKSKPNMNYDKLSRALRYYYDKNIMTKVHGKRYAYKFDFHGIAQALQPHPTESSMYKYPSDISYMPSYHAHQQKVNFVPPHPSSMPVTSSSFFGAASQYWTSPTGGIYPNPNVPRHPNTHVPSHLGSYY
Summary of the method: (§1)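 Human transcription factors were made in yeast as GST fusions, captured on glutathione beads and barcoded with DNA. With a tag-only sample included, the pool was incubated with 200 nmole of a random double-stranded 16-mer DNA library in Tris/NaCl/DTT/glycerol buffer at room temperature for 30 min, then crosslinked with 0.1% formaldehyde after washing, ligated by proximity, amplified and sequenced. For binding signal, each hexamer's read frequency for a factor is divided by its frequency for the tag-only sample.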

ELK1 = biological target: T2, ELK1 (Homo sapiens, UniProt P19419 1-428); details: protein: recombinant; tags: N-terminal GST; dsDNA, one strand shown
T2 sequence: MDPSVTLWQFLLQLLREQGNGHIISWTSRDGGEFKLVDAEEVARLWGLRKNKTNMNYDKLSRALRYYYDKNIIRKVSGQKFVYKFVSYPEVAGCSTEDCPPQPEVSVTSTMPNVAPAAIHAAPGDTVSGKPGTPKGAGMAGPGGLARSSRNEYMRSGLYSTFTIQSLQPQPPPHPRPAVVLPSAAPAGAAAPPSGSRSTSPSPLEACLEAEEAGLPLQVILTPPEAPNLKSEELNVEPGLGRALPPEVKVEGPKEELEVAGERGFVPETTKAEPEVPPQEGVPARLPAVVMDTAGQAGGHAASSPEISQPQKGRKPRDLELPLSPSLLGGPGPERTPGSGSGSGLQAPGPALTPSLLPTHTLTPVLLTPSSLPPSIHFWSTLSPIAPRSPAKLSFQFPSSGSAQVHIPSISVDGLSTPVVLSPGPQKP
Summary of the method: as §1

GABPA = biological target: T3, GABPA (Homo sapiens, UniProt Q06546 1-454); details: protein: recombinant; tags: N-terminal GST; dsDNA, one strand shown
T3 sequence: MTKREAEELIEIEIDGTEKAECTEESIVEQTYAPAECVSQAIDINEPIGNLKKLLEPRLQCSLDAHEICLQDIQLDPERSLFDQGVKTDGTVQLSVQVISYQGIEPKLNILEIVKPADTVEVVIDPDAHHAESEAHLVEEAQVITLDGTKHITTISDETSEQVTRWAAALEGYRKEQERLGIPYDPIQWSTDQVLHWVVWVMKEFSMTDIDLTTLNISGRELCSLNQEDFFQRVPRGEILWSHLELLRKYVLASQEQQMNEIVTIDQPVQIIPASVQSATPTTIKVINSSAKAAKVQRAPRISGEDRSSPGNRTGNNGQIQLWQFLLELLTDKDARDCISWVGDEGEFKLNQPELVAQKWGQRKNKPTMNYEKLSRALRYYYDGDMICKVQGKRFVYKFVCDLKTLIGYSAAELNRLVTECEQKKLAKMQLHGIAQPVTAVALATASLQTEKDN
Summary of the method: as §1

ERG = biological target: T4, ERG (Homo sapiens, UniProt P11308 1-479); details: protein: recombinant; tags: N-terminal GST; dsDNA, one strand shown
T4 sequence: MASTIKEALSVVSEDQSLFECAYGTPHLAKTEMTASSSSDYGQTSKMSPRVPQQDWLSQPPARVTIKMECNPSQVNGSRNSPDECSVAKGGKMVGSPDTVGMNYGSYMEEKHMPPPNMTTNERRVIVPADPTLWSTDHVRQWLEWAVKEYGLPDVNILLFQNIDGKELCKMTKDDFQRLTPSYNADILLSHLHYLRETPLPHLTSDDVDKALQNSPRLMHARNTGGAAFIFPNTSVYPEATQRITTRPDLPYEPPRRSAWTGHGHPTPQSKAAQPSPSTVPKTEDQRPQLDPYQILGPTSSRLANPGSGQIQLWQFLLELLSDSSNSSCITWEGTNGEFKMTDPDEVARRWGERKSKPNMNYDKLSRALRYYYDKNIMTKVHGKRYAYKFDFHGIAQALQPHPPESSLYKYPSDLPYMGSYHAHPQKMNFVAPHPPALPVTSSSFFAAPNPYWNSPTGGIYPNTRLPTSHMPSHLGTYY
Summary of the method: as §1

ELF1 = ELF1 (Homo sapiens, UniProt P32519 1-619); details: protein: recombinant; tags: N-terminal GST; dsDNA, one strand shown
ELF1, sequence (P32519 whole entry): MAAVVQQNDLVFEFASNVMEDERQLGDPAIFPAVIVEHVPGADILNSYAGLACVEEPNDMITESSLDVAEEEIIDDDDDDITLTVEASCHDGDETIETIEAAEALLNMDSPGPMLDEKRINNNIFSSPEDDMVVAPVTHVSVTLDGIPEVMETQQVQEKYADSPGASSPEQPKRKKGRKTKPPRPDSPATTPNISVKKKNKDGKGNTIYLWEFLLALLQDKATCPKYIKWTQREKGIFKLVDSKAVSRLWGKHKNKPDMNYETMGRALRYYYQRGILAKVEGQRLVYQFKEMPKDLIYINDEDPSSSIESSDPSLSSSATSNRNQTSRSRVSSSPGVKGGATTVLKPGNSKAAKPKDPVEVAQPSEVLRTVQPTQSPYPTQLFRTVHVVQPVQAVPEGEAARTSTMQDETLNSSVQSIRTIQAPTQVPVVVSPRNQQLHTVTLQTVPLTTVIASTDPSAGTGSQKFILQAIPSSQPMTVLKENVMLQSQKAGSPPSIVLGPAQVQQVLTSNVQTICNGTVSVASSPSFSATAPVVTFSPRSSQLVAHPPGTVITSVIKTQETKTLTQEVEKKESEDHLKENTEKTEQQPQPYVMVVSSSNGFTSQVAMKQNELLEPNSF
Summary of the method: as §1

EHF = biological target: T5, EHF (Homo sapiens, UniProt Q9NZC4 1-300); details: protein: recombinant; tags: N-terminal GST; dsDNA, one strand shown
T5 sequence: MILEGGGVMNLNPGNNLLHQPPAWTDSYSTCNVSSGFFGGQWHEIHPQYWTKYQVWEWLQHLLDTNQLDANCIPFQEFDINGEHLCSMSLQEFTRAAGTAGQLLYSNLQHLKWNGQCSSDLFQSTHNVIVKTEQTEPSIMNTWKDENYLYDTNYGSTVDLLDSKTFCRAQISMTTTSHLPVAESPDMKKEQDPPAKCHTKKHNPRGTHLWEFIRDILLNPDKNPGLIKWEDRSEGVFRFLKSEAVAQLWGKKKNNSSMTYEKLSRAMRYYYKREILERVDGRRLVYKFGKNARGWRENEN
Summary of the method: as §1

SPI1 = SPI1 (Homo sapiens, UniProt P17947 1-270); details: protein: recombinant; tags: N-terminal GST; dsDNA, one strand shown
Summary of the method: as §1

SPIB = SPIB (Homo sapiens, UniProt Q01892 1-262); details: protein: recombinant; tags: N-terminal GST; dsDNA, one strand shown
SPIB, sequence (Q01892 whole entry): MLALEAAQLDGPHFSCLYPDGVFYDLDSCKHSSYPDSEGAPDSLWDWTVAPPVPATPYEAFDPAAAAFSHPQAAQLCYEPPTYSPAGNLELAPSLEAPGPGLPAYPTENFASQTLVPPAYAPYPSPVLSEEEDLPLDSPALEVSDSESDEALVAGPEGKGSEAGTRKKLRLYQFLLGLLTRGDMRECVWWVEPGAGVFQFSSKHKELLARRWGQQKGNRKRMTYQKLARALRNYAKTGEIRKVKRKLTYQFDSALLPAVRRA
Summary of the method: as §1

ELK3 = biological target: T6, ELK3 (Homo sapiens, UniProt P41970 1-407); details: protein: recombinant; tags: N-terminal GST; dsDNA, one strand shown
T6 sequence: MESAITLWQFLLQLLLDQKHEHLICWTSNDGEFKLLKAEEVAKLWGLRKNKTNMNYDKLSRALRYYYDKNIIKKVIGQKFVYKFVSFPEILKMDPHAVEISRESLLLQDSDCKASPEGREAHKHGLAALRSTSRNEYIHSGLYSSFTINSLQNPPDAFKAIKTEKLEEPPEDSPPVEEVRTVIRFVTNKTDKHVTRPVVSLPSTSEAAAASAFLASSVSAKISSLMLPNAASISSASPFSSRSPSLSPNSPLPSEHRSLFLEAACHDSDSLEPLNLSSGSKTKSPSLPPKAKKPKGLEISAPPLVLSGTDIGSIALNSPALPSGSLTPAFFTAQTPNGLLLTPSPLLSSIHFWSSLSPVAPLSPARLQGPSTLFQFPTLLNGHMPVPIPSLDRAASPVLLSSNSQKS
Summary of the method: as §1

FEV = biological target: T7, FEV (Homo sapiens, UniProt Q99581 1-238); details: protein: recombinant; tags: N-terminal GST; dsDNA, one strand shown
T7 sequence: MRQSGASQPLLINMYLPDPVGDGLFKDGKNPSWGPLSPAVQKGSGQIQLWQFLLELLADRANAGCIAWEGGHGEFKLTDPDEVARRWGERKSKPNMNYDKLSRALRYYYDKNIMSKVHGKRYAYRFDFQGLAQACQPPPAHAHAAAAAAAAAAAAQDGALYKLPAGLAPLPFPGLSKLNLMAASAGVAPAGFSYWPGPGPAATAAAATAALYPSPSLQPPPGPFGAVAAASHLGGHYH
Summary of the method: as §1

ETV5 = ETV5 (Homo sapiens, UniProt P41161 1-510); details: protein: recombinant; tags: N-terminal GST; dsDNA, one strand shown
ETV5, sequence (P41161 whole entry): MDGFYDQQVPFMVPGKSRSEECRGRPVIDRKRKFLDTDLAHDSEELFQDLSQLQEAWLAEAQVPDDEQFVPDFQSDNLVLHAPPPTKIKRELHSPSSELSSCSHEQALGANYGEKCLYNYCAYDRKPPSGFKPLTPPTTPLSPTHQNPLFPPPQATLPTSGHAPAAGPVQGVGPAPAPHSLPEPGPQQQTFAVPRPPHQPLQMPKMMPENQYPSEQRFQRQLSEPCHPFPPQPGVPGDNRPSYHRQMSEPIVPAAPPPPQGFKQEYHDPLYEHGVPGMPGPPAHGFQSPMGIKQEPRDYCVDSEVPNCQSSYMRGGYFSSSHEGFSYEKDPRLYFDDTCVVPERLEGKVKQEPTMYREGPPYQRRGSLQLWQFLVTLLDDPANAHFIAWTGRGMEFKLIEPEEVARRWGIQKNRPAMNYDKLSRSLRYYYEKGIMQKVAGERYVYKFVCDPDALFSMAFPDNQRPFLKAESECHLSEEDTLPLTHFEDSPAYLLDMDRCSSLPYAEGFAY
Summary of the method: as §1

HSF1 = HSF1 (Homo sapiens, UniProt Q00613 1-529); details: protein: recombinant; tags: N-terminal GST; chain copies: 3; dsDNA, one strand shown
HSF1, sequence (Q00613 whole entry): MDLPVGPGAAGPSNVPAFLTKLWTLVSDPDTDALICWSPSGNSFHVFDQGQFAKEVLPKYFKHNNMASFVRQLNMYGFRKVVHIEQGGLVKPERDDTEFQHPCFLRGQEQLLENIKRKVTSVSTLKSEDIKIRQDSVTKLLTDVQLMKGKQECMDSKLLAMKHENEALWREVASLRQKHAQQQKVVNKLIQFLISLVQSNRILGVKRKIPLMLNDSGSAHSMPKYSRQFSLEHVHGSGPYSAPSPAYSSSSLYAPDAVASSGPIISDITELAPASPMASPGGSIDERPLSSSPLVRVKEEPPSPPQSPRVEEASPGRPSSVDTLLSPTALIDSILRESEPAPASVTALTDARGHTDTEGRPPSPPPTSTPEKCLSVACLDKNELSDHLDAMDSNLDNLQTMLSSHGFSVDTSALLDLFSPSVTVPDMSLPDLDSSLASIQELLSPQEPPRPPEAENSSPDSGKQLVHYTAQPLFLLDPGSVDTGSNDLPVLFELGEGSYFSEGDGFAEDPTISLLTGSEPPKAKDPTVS
Summary of the method: as §1

SPIC = biological target: T8, SPIC (Homo sapiens, UniProt Q8N5J4 1-248); details: protein: recombinant; tags: N-terminal GST; dsDNA, one strand shown
T8 sequence: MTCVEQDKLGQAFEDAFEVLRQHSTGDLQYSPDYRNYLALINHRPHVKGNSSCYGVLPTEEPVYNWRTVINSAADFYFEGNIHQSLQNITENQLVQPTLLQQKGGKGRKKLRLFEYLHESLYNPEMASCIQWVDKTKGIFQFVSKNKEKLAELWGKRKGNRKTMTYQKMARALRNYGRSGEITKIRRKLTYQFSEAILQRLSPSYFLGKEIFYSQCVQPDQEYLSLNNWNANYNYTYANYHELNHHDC
Summary of the method: as §1

ELF4 = ELF4 (Homo sapiens, UniProt Q99607 1-663); details: protein: recombinant; tags: N-terminal GST; dsDNA, one strand shown
ELF4, sequence (Q99607 whole entry): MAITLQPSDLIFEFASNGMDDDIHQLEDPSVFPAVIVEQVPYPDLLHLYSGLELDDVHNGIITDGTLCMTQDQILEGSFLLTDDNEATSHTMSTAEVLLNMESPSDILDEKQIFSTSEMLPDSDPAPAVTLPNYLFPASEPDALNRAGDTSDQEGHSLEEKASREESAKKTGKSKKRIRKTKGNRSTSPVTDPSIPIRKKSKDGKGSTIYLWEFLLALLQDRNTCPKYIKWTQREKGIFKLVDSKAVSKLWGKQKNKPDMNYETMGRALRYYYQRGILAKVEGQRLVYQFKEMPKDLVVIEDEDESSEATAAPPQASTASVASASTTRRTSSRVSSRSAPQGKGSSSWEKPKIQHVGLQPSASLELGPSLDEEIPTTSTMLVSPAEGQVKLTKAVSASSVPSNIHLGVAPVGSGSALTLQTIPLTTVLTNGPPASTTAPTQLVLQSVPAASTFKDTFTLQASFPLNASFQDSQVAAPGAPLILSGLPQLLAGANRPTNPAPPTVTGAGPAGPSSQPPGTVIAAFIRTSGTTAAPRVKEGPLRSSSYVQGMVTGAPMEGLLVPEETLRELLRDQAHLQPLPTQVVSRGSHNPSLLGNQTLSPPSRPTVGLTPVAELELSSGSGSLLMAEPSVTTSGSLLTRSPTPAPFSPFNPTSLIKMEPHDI
Summary of the method: as §1

ELK4 = biological target: T9, ELK4 (Homo sapiens, UniProt P28324-2 1-405); details: protein: recombinant; tags: N-terminal GST; dsDNA, one strand shown
T9 sequence: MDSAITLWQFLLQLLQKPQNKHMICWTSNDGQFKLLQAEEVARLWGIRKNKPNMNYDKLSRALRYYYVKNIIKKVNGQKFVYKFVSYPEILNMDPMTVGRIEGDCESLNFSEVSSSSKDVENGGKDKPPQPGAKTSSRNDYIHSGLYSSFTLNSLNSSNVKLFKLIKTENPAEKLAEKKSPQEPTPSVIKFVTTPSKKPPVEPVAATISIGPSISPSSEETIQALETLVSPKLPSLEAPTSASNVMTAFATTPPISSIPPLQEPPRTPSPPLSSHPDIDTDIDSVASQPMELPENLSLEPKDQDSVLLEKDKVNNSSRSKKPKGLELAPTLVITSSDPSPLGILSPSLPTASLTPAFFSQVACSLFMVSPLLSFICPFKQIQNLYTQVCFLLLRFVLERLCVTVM
Summary of the method: as §1

ETV2 = biological target: T10, ETV2 (Homo sapiens, UniProt O00321 1-342); details: protein: recombinant; tags: N-terminal GST; dsDNA, one strand shown
T10 sequence: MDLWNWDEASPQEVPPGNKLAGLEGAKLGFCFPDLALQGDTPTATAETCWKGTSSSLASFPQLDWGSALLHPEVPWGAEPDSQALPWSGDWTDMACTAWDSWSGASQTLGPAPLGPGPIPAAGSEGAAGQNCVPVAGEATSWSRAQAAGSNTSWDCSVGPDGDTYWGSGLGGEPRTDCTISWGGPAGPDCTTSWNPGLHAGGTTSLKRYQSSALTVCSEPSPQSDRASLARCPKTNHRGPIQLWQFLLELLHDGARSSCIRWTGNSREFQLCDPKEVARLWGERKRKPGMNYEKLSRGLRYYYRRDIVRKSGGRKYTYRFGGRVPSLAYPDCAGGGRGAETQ
Summary of the method: as §1

ELF3 = biological target: T11, ELF3 (Homo sapiens, UniProt P78545 1-371); details: protein: recombinant; tags: N-terminal GST; dsDNA, one strand shown
T11 sequence: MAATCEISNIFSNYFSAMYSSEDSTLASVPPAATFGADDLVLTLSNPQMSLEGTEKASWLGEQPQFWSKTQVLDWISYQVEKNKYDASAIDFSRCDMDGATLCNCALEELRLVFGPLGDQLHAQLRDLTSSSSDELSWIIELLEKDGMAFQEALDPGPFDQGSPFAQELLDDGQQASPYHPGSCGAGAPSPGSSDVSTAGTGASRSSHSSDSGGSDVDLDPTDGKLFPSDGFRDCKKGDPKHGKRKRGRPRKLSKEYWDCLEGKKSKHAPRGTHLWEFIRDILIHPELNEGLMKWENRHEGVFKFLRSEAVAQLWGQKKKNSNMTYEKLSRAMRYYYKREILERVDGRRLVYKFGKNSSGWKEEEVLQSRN
Summary of the method: as §1

CRX = CRX (Homo sapiens, UniProt O43186 1-299); details: protein: recombinant; tags: N-terminal GST; dsDNA, one strand shown
CRX, sequence (O43186 whole entry): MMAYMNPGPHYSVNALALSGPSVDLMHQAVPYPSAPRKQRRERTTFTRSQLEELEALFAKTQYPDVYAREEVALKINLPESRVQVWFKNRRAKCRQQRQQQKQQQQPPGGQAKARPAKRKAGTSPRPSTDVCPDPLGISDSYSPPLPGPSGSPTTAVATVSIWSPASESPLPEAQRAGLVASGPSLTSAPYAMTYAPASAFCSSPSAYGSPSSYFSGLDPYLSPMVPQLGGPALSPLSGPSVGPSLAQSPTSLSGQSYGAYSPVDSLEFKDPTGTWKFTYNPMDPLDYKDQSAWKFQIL
Summary of the method: as §1

ETV1 = ETV1 (Homo sapiens, UniProt P50549 1-477); details: protein: recombinant; tags: N-terminal GST; dsDNA, one strand shown
ETV1, sequence (P50549 whole entry): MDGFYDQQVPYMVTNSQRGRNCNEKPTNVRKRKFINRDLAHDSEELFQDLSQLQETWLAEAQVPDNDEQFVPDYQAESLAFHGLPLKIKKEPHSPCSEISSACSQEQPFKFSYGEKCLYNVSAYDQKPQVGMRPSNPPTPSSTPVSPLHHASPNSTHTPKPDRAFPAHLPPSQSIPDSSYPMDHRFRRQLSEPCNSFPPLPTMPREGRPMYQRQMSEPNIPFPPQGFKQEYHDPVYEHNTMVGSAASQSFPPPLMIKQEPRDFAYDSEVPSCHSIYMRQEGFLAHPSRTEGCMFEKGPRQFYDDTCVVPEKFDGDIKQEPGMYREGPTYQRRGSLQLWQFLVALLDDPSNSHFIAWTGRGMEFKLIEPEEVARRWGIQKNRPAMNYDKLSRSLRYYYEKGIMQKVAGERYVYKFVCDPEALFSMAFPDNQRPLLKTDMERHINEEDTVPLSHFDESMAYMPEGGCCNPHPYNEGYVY
Summary of the method: as §1

CTCCGC
binding signal (FLI1): 1.51 fold enrichment (6-mer frequency, TF over GST control)
binding signal (ELK1): 1.63 fold enrichment (6-mer frequency, TF over GST control)
binding signal (GABPA): 1.58 fold enrichment (6-mer frequency, TF over GST control)
binding signal (ERG): 1.38 fold enrichment (6-mer frequency, TF over GST control)
binding signal (ELF1): 1.56 fold enrichment (6-mer frequency, TF over GST control)
binding signal (EHF): 1.37 fold enrichment (6-mer frequency, TF over GST control)
binding signal (SPI1): 1.56 fold enrichment (6-mer frequency, TF over GST control)
binding signal (SPIB): 1.37 fold enrichment (6-mer frequency, TF over GST control)
binding signal (ELK3): 1.5 fold enrichment (6-mer frequency, TF over GST control)
binding signal (FEV): 1.43 fold enrichment (6-mer frequency, TF over GST control)
binding signal (ETV5): 1.52 fold enrichment (6-mer frequency, TF over GST control)
binding signal (HSF1): 1.15 fold enrichment (6-mer frequency, TF over GST control)
binding signal (SPIC): 1.51 fold enrichment (6-mer frequency, TF over GST control)
binding signal (ELF4): 1.67 fold enrichment (6-mer frequency, TF over GST control)
binding signal (ELK4): 1.39 fold enrichment (6-mer frequency, TF over GST control)
binding signal (ETV2): 1.57 fold enrichment (6-mer frequency, TF over GST control)
binding signal (ELF3): 1.38 fold enrichment (6-mer frequency, TF over GST control)
binding signal (CRX): 1.3 fold enrichment (6-mer frequency, TF over GST control)
binding signal (ETV1): 1.56 fold enrichment (6-mer frequency, TF over GST control)

— article PMC7862700, “An all-to-all approach to the identification of sequence-specific readers for epigenetic DNA modifications on cytosine”
